Screening data from PubChem BioAssay.
Hits are enriched below; roughly 1.3% of the tested compounds scored in any of these assays.
CRFBP-R2 agonist: CRF-BP/CRF-R2 complex agonism; HEK293 CRF-R2/CRF-BP, calcium dye fluorescence (FLIPR); percent of saturating CRF peptide response; activation, % at 13.2 µM; hit rate 0.46% among 350,000;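 active = activation of at least 50%, plus an integration ratio under a set limit after plate pattern correction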;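 note: plate controls were neutral control wells without compound for no effect and CRF at EC100 for full effect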
Cardiac RTF inh: cardiac RTF calcium desensitization; hit rate 0.12% among 340,000; P19429+P45379; AID 493244; IANBD-labeled cardiac RTF, Ca2+ fluorescence; inhibition, % at 7.15 µM;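 active = inhibition above the mean inhibition of all tested compounds plus 3 SD, cut at about 17% in these data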;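 note: assay run at fixed EC70 calcium of 1.6 mM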
CRFBP-R2 block: blocks CRF-induced signaling of the CRF-BP/CRF-R2 complex | inhibition, % at 11.8 µM | HEK293 CRF-R2/CRF-BP, CRF-induced calcium fluorescence | AID 588475 | hit rate 0.59% among 350,000;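 active = inhibition of the ligand-induced calcium signal above about 50% at the single tested concentration, limit read from the data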
RTF Ca sens act: cardiac RTF calcium sensitization. P19429+P45379. IANBD-labeled TnC RTF fluorescence at EC20 calcium; 0% EC20 calcium, 100% full calcium. activation, % at 7.2 µM. hit rate 0.24% among 340,000. AID 493008;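 active = activation above the mean over all tested compounds plus 3 SD, cut at about 30% in these data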;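 note: rise in fluorescence read as greater calcium sensitivity of cardiac thin filaments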
Starred values were filed as active, the others as inactive; . = not tested or not shown; ! = a repeat was not active.

SMILES | CRFBP-R2 agonist | Cardiac RTF inh | CRFBP-R2 block | RTF Ca sens act
CC(C)NC(=O)Nc1ccc2c(c1)C(=O)N([C@H](C)CO)C[C@H](C)[C@@H](CN(C)S(C)(=O)=O)O2 | 3 | -3 | -2 | 0
COCCCNC1=C(Cl)C(=O)c2ccccc2C1=O | 0 | -4 | 5 | -2
O=C(Nc1ccccc1)Nc1cccc2ccccc12 | -4 | -2 | 16 | 6
CC(C)N1CCN(Cc2nc(-c3ccccc3)cs2)CC1CCO (stereo not given) | -3 | 10 | 82* | -2
Cn1nc(NC(=O)CC23CC4CC(CC(C4)C2)C3)c2c(F)cccc21 | 1 | -4 | 0 | -3
Cc1onc(-c2ccccc2)c1C(=O)NNC(=O)c1ccccc1 | 0 | -4 | 4 | 0
CC(/C=N/Nc1nc(C)cc(C)n1)=C\c1ccc(C(C)C)cc1 | -2 | 2 | 61* | -6
O=C(NC(=S)Nc1cccc(C(F)(F)F)c1)c1csnn1 | 1 | 1 | -19 | 1
COc1ccc(NC(=O)C2CC(=O)N(c3ccccc3Cl)C2)c(OC)c1 (stereo not given) | 1 | 1 | 5 | 8
Cc1nn(-c2ccccc2)c(N2CCCC2)c1/C=C1\N=C(c2ccc(OC(C)C)cc2)OC1=O | 30 | -61 | -81 | 64*
CC(C)(C)NC(=O)C1Cc2ccccc2CN1 (stereo not given) | 1 | 2 | -13 | 10
CSc1ccccc1NC(=O)COC(=O)c1c[nH]c(=O)[nH]c1=O | 112* | -7 | -60 | 0
COc1ccc2cc(C3(C)NC(=O)N(CC(=O)NCC(F)(F)F)C3=O)ccc2c1 (stereo not given) | -2 | -6 | 3 | -2
CC1CCN(C(=O)c2[nH]cnc2C(=O)Nc2ccon2)CC1 | 0 | -11 | -5 | 8
CCOC(=O)c1c(NC(=O)C(=O)N/N=C/c2ccc(O)c(OC)c2)sc2c1CCCCC2 | -2 | -22 | 55* | -2
CSc1ncccc1C(=O)N(C)CC(=O)Nc1cccc(F)c1 | 0 | -4 | 100* | -3
Cc1cccc(NC(=S)NC2CC3C=CC2C3)c1 (stereo not given) | -2 | -4 | -2 | 6
COc1ccc2sc(-c3ccc(S(C)(=O)=O)cc3)c(C(=O)NCCc3c[nH]c4ccccc34)c2c1 | -1 | -11 | 63* | -6
C=C1CCN(C(C)C(=O)O)S(=O)(=O)c2ccccc21 (stereo not given) | 4 | -10 | 7 | -5
CN1OC[C@@H]2CN[C@H](c3ccc(-c4cccc(F)c4)cc3)C[C@@H]21 | -1 | . | -3 | .
CC1=CC(C)(C)N(C(=O)c2ccccc2)c2ccc(C)cc21 | 67* | 3 | -49 | -3
Cc1nn(CCc2nn[nH]n2)c2nc(-c3ccc(C4CCCCC4)cc3)cc(C(F)(F)F)c12 | 24 | 3 | 87* | -7
CN(C)c1ccc(/C=C/c2ccncc2)cc1 | 173* | -14 | -197 | 9
COC(=O)CN1C(=O)Nc2ccc(Br)cc2C1c1ccccc1 (stereo not given) | 1 | 1 | -20 | -4
O=c1c(O)c(-c2cccs2)oc2ccc(Cl)cc12 | 267* | -85 | -254 | 36*
SMILES | CRFBP-R2 agonist | Cardiac RTF inh | CRFBP-R2 block | RTF Ca sens act
O=C(Nc1ccc(N2CCN(c3ccccc3)CC2)c(F)c1)C1CC1 | 1 | -14 | 58* | -1
Nc1c(C(=O)Nc2ccccc2F)sc2nc(Cc3ccccc3)cc(C(F)(F)F)c12 | 43 | -8 | -52 | 49*
O=C(/C=C/c1ccc2ccccc2n1)N1CCN(c2ccccc2)CC1 | 0 | -2 | 75* | 3
O=C(O)CC1NCCc2ccccc21 (stereo not given) | 3 | -20 | 13 | -5
CCOC(=O)N1CC=C2C(C#N)=C(N)C(C#N)(C#N)[C@H](c3ccccc3OCC)[C@H]2C1 | 5 | -16 | -13 | 0
C[C@H]1CN=C(Nc2ccccc2)N1CC1CCCCCC1 | 0 | 5 | -8 | 0
Cc1c(Cl)c([N+](=O)[O-])nn1CCCC(=O)Nc1cc(Oc2ccccc2)cc([N+](=O)[O-])c1 | -1 | 0 | 59* | -2
Cc1ccc(CN2CCN(C3CCOCC3)CC2CCO)cc1 (stereo not given) | 1 | -15 | 80* | 7
COc1ccc(S(=O)(=O)Nc2ccc(-n3cnnn3)cc2)cc1[N+](=O)[O-] | -1 | -4 | -5 | -2
CC1(C)Cc2c(C#N)c(NCC3CCCO3)nc(-c3ccco3)c2CO1 (stereo not given) | 1 | -3 | 104* | -2
O=C1CCC(C(=O)Nc2ccccc2N2CCOCC2)=NN1 | -2 | -11 | 67* | 6
CC1CCCCN1C(=O)c1cc(F)c(F)cc1Cl (stereo not given) | -1 | -6 | 19 | 0
COc1ccc(OC)c(/C=C/c2ccc3cccc(O)c3n2)c1 | . | -7 | . | -5
COc1cc(/C=C2/CC/C(=C/c3ccc(O)c(OC)c3)C2=O)ccc1O | 167* | -14 | -132 | 5
COc1cc(C(=O)O[C@H]2C/C(C)=C/CC[C@@]3(C)O[C@@H]3[C@H](O)[C@@H]2C(C)C)cc(OC)c1OC | 2 | -9 | -38 | 4
COc1ccc(C(=O)/C=C/c2ccccc2)c(OC)c1 | 5 | 2 | 12 | -2
C=CCn1c(-c2ccc(OC)cc2)nc2ccccc21 | 154* | 5 | -180 | -3
O=S(=O)(Nc1ccc2c(c1)CCC2)c1cccs1 | 1 | -1 | 52* | 3
COc1ccc(CN=Cc2[nH]c3ccc(Br)c(Cl)c3c2O)cc1 | 16 | -18 | -39 | 10
Cc1cccc(NC(=O)CSc2nc3[nH]ncc3c(=O)[nH]2)c1C | 3 | -11 | 51* | -2
CN1Cc2c(N)cccc2C(c2ccccc2)C1 (stereo not given) | 28 | -15 | -5 | 31*!
Fc1cccc(Nc2nc3ccccc3n3cnnc23)c1 | -1 | -2 | -58 | 1
COc1cc(CCC(=O)NC2(C)CCS(=O)(=O)C2)cc(OC)c1OC (stereo not given) | -2 | -8 | 53* | -3
O=S(=O)(c1ccc(Br)cc1)c1nc(-c2ccco2)oc1NCC1CCCO1 (stereo not given) | 1 | -11 | -2 | 4
COc1c2c(c(OC)c3ccccc13)[C@@]1(OC2)O[C@H](CCO)C[C@H](O)[C@H]1O | 1 | . | 101* | .
SMILES | CRFBP-R2 agonist | Cardiac RTF inh | CRFBP-R2 block | RTF Ca sens act
COc1ccc(NC(C)=O)cc1S(=O)(=O)NC1CCSc2ccccc21 (stereo not given) | 0 | 4 | -2 | 4
COc1ccc(NS(=O)(=O)c2cc([N+](=O)[O-])ccc2N/N=C/c2c(C)[nH]c3ccccc23)cc1 | 51* | -11 | -42 | 2
Nc1[nH]n2c(=O)cc(-c3ccccc3)nc2c1N=Nc1ccccc1 | -3 | 1 | 19 | -10
S=C1SCN(Cc2ccccc2)CN1Cc1ccccc1 | 1 | -2 | 23 | 1
Cn1c(SCC(=O)N2CCCc3ccccc32)nc2cccnc21 | -4 | 0 | 56* | 3
N#C/C(=C\C=C\c1ccccc1[N+](=O)[O-])C(=O)NC1CCCCC1 | -1 | -5 | -20 | 1
Cn1c(=O)c2[nH]c(-c3ccccc3)c(O)c2n(C)c1=O | 70* | -29 | -43 | 9
